A selection: hits, their analogues and other compounds. The true share with any hit is near 1.2%.
Six1-Eya2 inh: Six1/Eya2 interaction inhibition; AlphaScreen GST-Six1/His-Eya2 binding, biochemical; hits give low values; AID 651725; 0.56% of 360,000 active; Q15475+O00167; activity change, % (no concentration beside the values)
Target sequence (O00167 whole entry, looked up): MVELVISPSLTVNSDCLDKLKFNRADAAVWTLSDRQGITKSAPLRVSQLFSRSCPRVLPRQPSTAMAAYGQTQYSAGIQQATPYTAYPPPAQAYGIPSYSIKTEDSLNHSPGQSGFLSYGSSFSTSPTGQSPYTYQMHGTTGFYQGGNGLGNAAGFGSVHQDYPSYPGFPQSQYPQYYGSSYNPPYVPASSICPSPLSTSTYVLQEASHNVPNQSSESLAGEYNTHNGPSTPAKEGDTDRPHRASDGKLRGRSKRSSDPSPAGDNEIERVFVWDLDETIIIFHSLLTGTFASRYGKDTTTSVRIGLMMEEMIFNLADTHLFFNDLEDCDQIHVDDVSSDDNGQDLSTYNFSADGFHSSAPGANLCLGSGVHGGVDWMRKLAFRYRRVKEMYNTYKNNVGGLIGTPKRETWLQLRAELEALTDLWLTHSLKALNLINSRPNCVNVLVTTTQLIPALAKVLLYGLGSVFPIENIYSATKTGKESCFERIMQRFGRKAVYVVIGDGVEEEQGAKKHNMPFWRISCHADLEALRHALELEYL
Target sequence (Q15475 whole entry, looked up): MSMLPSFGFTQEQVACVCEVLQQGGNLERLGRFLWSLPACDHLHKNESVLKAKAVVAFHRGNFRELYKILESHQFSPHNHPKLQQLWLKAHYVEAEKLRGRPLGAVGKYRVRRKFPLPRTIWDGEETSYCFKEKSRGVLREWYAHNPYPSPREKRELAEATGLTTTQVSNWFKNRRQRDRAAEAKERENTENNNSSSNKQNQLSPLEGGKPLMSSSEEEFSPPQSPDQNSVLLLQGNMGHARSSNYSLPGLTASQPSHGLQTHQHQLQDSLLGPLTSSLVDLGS
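Homogeneous AlphaScreen proximity assay pairing GST-Six1 with His-tagged Eya2 (added as 5X mix: 250 nM and 500 nM) in 50 mM Tris pH 8.0, 300 mM NaCl, 1 mM TCEP. Glutathione donor and nickel acceptor beads; 1 h, 37 °C, dark.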
pAkt inh: inhibitors of Akt phosphorylation; AID 651550; 0.32% of 360,000 active; activity change, % for hits at 50 µM; Neuro2A IGF-stimulated pAkt S473 HTRF, 20 min; hits give low values; in the data active = activity change below about -80%; inconclusive = mostly about -51% to -80%
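Single-point screen (50 µM final compound) in Neuro2A cells stimulated 20 min with 6 nM IGF at 37 deg C. After lysis, Ser473-phosphorylated Akt read by HTRF (ex 330 nm, em 615/665 nm) as the 665/615 ratio.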
CtBP-E1A blk: blocks the CtBP interaction with E1A | AlphaScreen GST-E1A/His-CtBP binding, 1536-well; hits give low values | activity change, % (no concentration beside the values) | 0.49% of 340,000 active | AID 651724
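Protein mix (5X: 125 nM each GST-E1A, His-CtBP) was incubated with pinned compound 2 h at 37 deg C in dark, in 50 mM Tris pH 8.0 buffer with 300 mM NaCl. Glutathione donor and nickel acceptor beads followed; AlphaScreen signal read after 1 h.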
CCT chaperon mod: cytosolic chaperonin activity modulation; activity change, % (concentration not given with the values), hits read low; purified chaperonin ATPase assay, HTRF ADP detection, 30 min; 0.3% of 360,000 active; in the data active = activity change below about -30%
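TRiC (40 or 20 nM final, by batch activity) in 30 mM Tris pH 7.4, 100 mM KCl, 5 mM MgCl2, 1 mM DTT was treated with compound at 76 uM single dose, then 10 uM ATP, 30 min at 37 °C. ADP was read by HTRF Transcreener.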
Numbers without * were called inactive; i = inactive; ? = inconclusive; . = no result given. Cut-off read from the data, not from the text of the source, unless noted: active = activity change below about -65%; inconclusive = mostly about -30% to -63%; inactive = weaker than that. % is set by controls: 0 for no effect and ±100 for the full control effect.

SMILES | Six1-Eya2 inh | pAkt inh | CtBP-E1A blk | CCT chaperon mod
COc1ccc(-n2c(SCC(=O)Nc3ccccc3)nc3c(c2=O)SCC3)cc1 | -14.5 | i | -4.5 | -1.0
COC(=O)C[C@@H]1CC[C@H](NC(=O)c2cnccn2)[C@@H](CO)O1 | 1.4 | i | 5.8 | .
Cc1nn(-c2ccccc2)c(C)c1/C=C/C(=O)OCC(=O)Nc1ccc(S(N)(=O)=O)cc1 | -20.3 | i | -87.9* | 0.2
CCN(CC)C(=O)c1ccc2nc(-c3ccccc3)c(-c3ccccc3)nc2c1 | -1.6 | i | 4.4 | 1.1
O=C(O)c1cccc(NC(=S)N/N=C/c2ccccn2)c1 | -76.0* | i | . | -1.8
Cc1[nH]n(-c2ccc(Br)cc2)c(=O)c1/C=N/NC(=O)c1ccccc1 | -10.9 | i | . | -3.4
O=C(NCCCN1CCCC1=O)C1CCN(S(=O)(=O)c2ccccc2)CC1 | 2.6 | i | . | 0.5
Cc1ccc2cccc(NS(=O)(=O)c3ccccc3)c2n1 | -1.0 | i | -2.3 | -1.2
N#Cc1c2n(c3c(=O)n(Cc4ccccc4Cl)cnc13)CCCCC2 | -10.3 | i | -0.9 | -32.3*
Cc1cc(C)cc(NC(=O)COC(=O)CN=C2NS(=O)(=O)c3ccccc32)c1 | -19.5 | i | . | -3.3
O=C(NCCCn1ccnc1)C(=O)NCC1OCCN1S(=O)(=O)c1ccc(F)cc1 (stereo not given) | -76.6* | i | -73.3* | -0.7
COc1ccc(F)cc1S(=O)(=O)NC1CC(C)(C)NC(C)(C)C1 | 9.3 | -112.2%* | 10.4 | -2.5
O=C1c2ccccc2C(=O)c2c(Nc3ccc(CCO)cc3)ccc(O)c21 | -83.4* | i | . | 0.1
COc1cccc(CN(C)S(=O)(=O)c2ccccc2Br)c1 | 19.8 | i | 18.4 | -1.8
CCC(c1nnnn1CCOC)N(Cc1cc2cc(C)c(C)cc2[nH]c1=O)CC1CCCO1 (stereo not given) | -0.3 | -116.6%* | -5.3 | 1.8
Cc1cc(=O)oc2cc(NC(=O)c3ccc(OC(F)F)cc3)ccc12 | -3.1 | i | 4.7 | 1.5
CCOC(=O)N1CCN(C2=C(NS(=O)(=O)c3ccc(NC(C)=O)cc3)C(=O)c3ccccc3C2=O)CC1 | -17.8 | i | . | 1.7
c1ccc(NC2=NCCN2CCCC2CCCCC2)cc1 | -0.4 | i | 0.0 | 1.1
CCCc1cc(=O)[nH]c(SCC(=O)N(CC)c2c(N)n(Cc3ccccc3)c(=O)[nH]c2=O)n1 | -1.5 | i | -2.1 | -1.4
C(=N\n1cnnc1)/c1ccc(OCc2cccc3ccccc23)cc1 | -14.3 | -134.4%* | -0.7 | -0.5
COc1ccc(CNCc2ccc(C(F)(F)F)cc2)cc1OC | 0.7 | i | -9.9 | -0.4
O=C(N/N=C/c1cc([N+](=O)[O-])ccc1O)C12CC3CC(CC(C3)C1)C2 | -4.9 | i | -9.0 | -0.4
Cc1ccc(OCC(=O)N/N=C\c2c(C)[nH]n(-c3ccccc3)c2=O)c([N+](=O)[O-])c1 | -90.6* | i | -80.7* | 0.9
O=C(CSc1nnc(-c2ccc(O)cc2)o1)NNC(=O)c1ccncc1 | 2.0 | i | -0.1 | 1.2
Cc1noc(C)c1CSc1nnc(-c2c[nH]c3ccccc23)n1-c1ccc(Cl)cc1 | 12.2 | -114.8%* | 3.2 | 0.5
SMILES | Six1-Eya2 inh | pAkt inh | CtBP-E1A blk | CCT chaperon mod
Cc1ccc(C)n1Cc1ccc(C(=O)O)cc1 | -71.4* | i | 4.0 | -0.4
O=C(Cc1ccccc1)c1ccccn1 | -78.4* | i | -5.3 | -2.3
O=C(N/N=C/c1ccccn1)c1cc(C2CC2)[nH]n1 | ? | i | -68.4* | -0.2
O=C(CCCc1ccccc1)NCCCN1CCOCC1 | 5.9 | i | 6.7 | -2.4
C#CCOc1ccc(/C=C2/C(=O)ON=C2C)cc1Br | -3.0 | i | 3.8 | 2.0
Oc1ccc(CNc2ccccc2F)c2cccnc12 | -91.3* | i | -93.8* | 0.2
O=C(CCCSc1ccccc1)Nc1nc(-c2ccccn2)cs1 | -0.1 | -106.3%* | -17.7 | 3.2
CCn1c(C(=O)NC2CCC(C)CC2)cc2sccc21 (stereo not given) | -8.3 | . | . | -80.2*
S=C(CN1CCCC1=S)N1CCOCC1 | 8.9 | i | 7.3 | -2.3
CCc1nnc(NS(=O)(=O)c2ccc(NC(=S)NC(=O)/C=C/c3ccc(C(C)C)cc3)cc2)s1 | -4.6 | i | -7.9 | -3.5
CCc1cccc(C)c1NC(=O)CN(C)S(=O)(=O)c1ccc(-c2ccc(=O)[nH]n2)s1 | 2.1 | i | 0.0 | -0.3
COc1ccc(C=NNc2nc3ccccc3s2)cc1 | 8.8 | i | -4.9 | -2.4
CC(NC(=O)C1CCCC1)C1CC2CCC1C2 (stereo not given) | 6.8 | i | 19.6 | -40.8*

Screening results: PubChem, National Center for Advancing Translational Sciences (NCATS)
